Test results reported in PubChem BioAssay (NCI).
About 79,000 compounds went through this panel and 15% of them were active in at least one assay; those are over-represented in the sample as a whole. Rule as the data show it: active = growth inhibition above about 70%; inactive = the rest.

Experiments:
[1] = NCI Yeast Anticancer Drug Screen. Data for the rad50 strain (AID 155);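 also: 0% = growth of vehicle-only cultures of the same strain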; conditions: S. cerevisiae rad50 strain growth inhibition; at 50.0 µM; stronger effect = higher value
How it was run: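 Readout: growth inhibition relative to vehicle-treated cultures. Compound exposure was carried out in a genetically defined yeast strain deficient in DNA damage repair.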

[2] = NCI Yeast Anticancer Drug Screen. Data for the mec2-1 strain (AID 157); conditions: S. cerevisiae mec2-1 strain, at 50.0 µM, stronger effect = higher value
How it was run: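 Strain: mec2-1 (DNA repair/cell cycle alteration). Compound exposure, then growth measured; inhibition expressed relative to vehicle.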

[3] = NCI Yeast Anticancer Drug Screen. Data for the sgs1 mgt1 strain (AID 161);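 also: 0% = growth of cultures given vehicle only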; conditions: S. cerevisiae sgs1 mgt1 strain, at 50.0 µM, stronger effect = higher value
How it was run: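 Genetically altered yeast, compound exposure, growth inhibition relative to vehicle.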

[4] = NCI Yeast Anticancer Drug Screen. Data for the cln2 rad14 strain (AID 165);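 also: 0% = growth equal to vehicle treated cultures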; conditions: S. cerevisiae cln2 rad14 strain, at 50.0 µM, stronger effect = higher value
How it was run: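 Compounds are applied to the cln2 rad14 yeast strain, and growth is then compared with that of vehicle-treated cultures to give inhibition.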

[5] = NCI Yeast Anticancer Drug Screen. Data for the bub3 strain (AID 167); conditions: S. cerevisiae bub3 mutant strain, at 50.0 µM, stronger effect = higher value
How it was run: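 Readout: yeast growth inhibition, expressed relative to vehicle-only wells. The test organism is a mutant strain from a panel with lesions in DNA repair or checkpoint genes.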

[6] = NCI Yeast Anticancer Drug Screen. Data for the mlh1 rad18 strain (AID 175); conditions: S. cerevisiae mlh1 rad18 strain growth inhibition; at 50.0 µM; stronger effect = higher value
How it was run: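 Read-out is yeast growth inhibition, calculated against vehicle-only controls. The compound was applied to a strain engineered with DNA damage repair alterations.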

Measured: growth inhibition

NC(=O)NC(CCl)NC(N)=O
inactive: [1] 6.6% | [2] -5.8% | [3] -2.05% | [4] 13.1% | [5] -3.55% | [6] -12.3%

Nc1nc(N)c(-c2ccccc2)c(C(=O)Nc2ccc(Cl)c(Cl)c2)n1
inactive: [1] -27.9% | [2] -34.4% | [3] 4.1% | [4] 5.6% | [5] -23.1% | [6] -16.4%

O=C(O)CSC1=NNC2(C(=O)N1)c1ccccc1-c1ccccc12
inactive: [1] 1.8% | [2] -2% | [3] 18.4% | [4] -2.1% | [5] -3.85% | [6] 24.1%
